VACV Venus inh – inhibitors of vaccinia virus (Venus reporter) | Vaccinia virus Venus reporter expression, fluorescence | Potency, µM (top dose mostly 36.5 µM), for inactives: at the highest dose activity change, negative = inhibition, most hits filed as inhibitors | 0.46% of 330,000 active; calls by dose curve; tested in A549 cells; note: potency is the fitted concentration of half-maximal effect; nearly all actives have a fitted effect of over 30% in size
FMDV inh – foot and mouth disease virus antiviral activity; AID 1159524; 1.2% of 410,000 active; Potency, µM (highest dose often 57.9 µM), without a hit: at the top dose activity change, negative = inhibition, actives largely listed as inhibitors; FMDV antiviral cell-based qHTS; calls by dose curve; tested in HEK293T cells; note: read-out not given here; potency is the fitted concentration of half-maximal effect; nearly all actives have a fitted effect of over 45% in size
HCV inh – blocks hepatitis C virus. Huh7.5.1 HCVcc-Cre infection, luciferase reporter, 44 h. Potency, µM (series often up to 41.8 µM), for inactives: at the highest dose activity change, negative = inhibition, hits mostly inhibitors. 3.4% of 340,000 active; note: potency is the fitted concentration of half-maximal effect
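Antiviral activity was scored by luciferase reporter output from cells infected with HCVcc-Cre (~0.5 moi) in presence of compound, 44 h infection period, cells seeded 1,000/well 4 h prior.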
HCMV antiviral – blocks human cytomegalovirus replication; HFF cells, HCMV-luciferase reporter, 72 h; hits give low values; activity change, negative = inhibition, % at 57.5 µM; 4.5% of 410,000 active; in the data active = activity change below about -60%; inconclusive = no clear call, values can overlap the other calls; inactive = above about -39%
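Cell-based, HFFs, 1000 cells/well, 16 h 37C; cpds in DMSO + HCMV-luc, MOI 1 PFU/cell; 72 h 37C; OneGlo luminescence after 5 min RT; norm. to buffer vs Salinomycin 10uM.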
Sm TGR inh – S. mansoni TGR enzyme inhibition; AID 485364; 3% of 360,000 active; Potency, µM (series often up to 114 µM), without a hit: at the top dose activity change, negative = inhibition, usual class: inhibitors; purified TGR, DTNB reduction, TNB absorbance 405 nm; Q962Y6; note: potency is the fitted concentration of half-maximal effect; nearly all actives have a fitted effect of over 60% in size
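Kinetic colorimetric format: TGR-catalysed, NADPH-driven DTNB reduction monitored via TNB absorbance. Enzyme dispensed at 20 nM; compound exposure 15 min at room temperature before reaction start.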
Vaccinia mCherry – inhibitors of vaccinia virus infection (mCherry reporter signal); Vaccinia virus mCherry reporter infection, fluorescence; Potency, µM (titrated, usually from 36.5 µM), inactives show at the highest dose activity change, negative = inhibition, hits mostly inhibitors; 0.63% of 310,000 active; AID 720579; calls by dose curve; tested in A549 cells; note: potency is the fitted concentration of half-maximal effect; nearly all actives have a fitted effect of over 35% in size
The depositor's hits bear a star; i = inactive; ? = inconclusive; / = no result shown; [ ] = remark or other dose. Shown are actives, neighbours in structure and some others; about 9.3% of the full set was active somewhere. Unless noted, calls come from the whole dose curve; as a rule, active = well fitted curve in the direction sought with a large enough effect; inconclusive = small, poorly fitted or top-dose-only effect, or another doubt; inactive = no such curve, though single readings can be large; an effect the other way counts as inactive or inconclusive. % is set by controls: 0 for no effect and ±100 for the full control effect.

SMILES	VACV Venus inh	FMDV inh	HCV inh	HCMV antiviral	Sm TGR inh	Vaccinia mCherry
COc1ccc(-c2oc3ncnc(NCCCN(C)C)c3c2-c2ccc(OC)cc2)cc1	/	?	?	-84*	8%	/
Cc1sc(NC(=O)CSc2nnnn2C(C)C)c(C#N)c1C	-1%	-11%	-7%	-32	16%	i
O=C1CC(C(=O)Nc2ccc(F)cc2)n2cnnc2N1 (stereo unspecified)	-11%	-8%	?	-71*	-12%	3%
O=C(NCc1ccc(Cl)cc1)c1ccc2c(=O)n(CC3CCCO3)c(=S)[nH]c2c1 (stereo unspecified)	-2%	18µM*	?	?	13%	-15%
C=CCN=C1SC(CC)C(=O)N1S(=O)(=O)c1ccc(C)cc1 (stereo unspecified)	-19%	-18%	10%	9	-14%	/
Cc1cc(C(=O)NC2CCCc3c2cnn3-c2ccc(C(C)(C)C)cc2)n[nH]1 (stereo unspecified)	/	?	11µM*	?	0%	/
CCOc1ccc(C(=O)Nc2onc3c2CCCC3)cc1	-6%	-72%	/	-11	17%	-10%
CCOC(=O)c1c(NC(=O)COc2cccc3c2CCN(C)C3=O)sc2c1CCC2	?	?	-4%	-63*	?	-17%
CCOC(=O)c1ccc(N2C(=O)CC(Sc3ncccn3)C2=O)cc1 (stereo unspecified)	/	3%	6%	-14	40µM*	/
O=C(CSc1nc2ccccc2o1)Nc1nc2c(s1)CCCC2	/	?	?	-86*	/	/
CO[C@@]12[C@@H]3N[C@@H]3CN1C1=C(C(=O)C(N)=C(C)C1=O)[C@@H]2COC(N)=O	2.5µM*	-4%	?	-97*	/	5.6µM*
CCC(c1nnnn1-c1ccc(OC)cc1)N1CCN(C/C=C/c2ccccc2)CC1 (stereo unspecified)	-3%	-39%	/	-14	/	0%
CCCOc1ccc(C(=O)Nc2cccc(NC(=O)c3cccc(Cl)c3)c2)cc1	-25%	0%	/	-3	9%	-16%
CC12CN3CC(C)(CN(C1)C3c1c[nH]c3ccccc13)C2=O (stereo unspecified)	-2%	-12%	7%	36	/	i
O=C(O)c1cccnc1SC1CC(=O)N(c2ccc(OC(F)F)cc2)C1=O (stereo unspecified)	-8%	-9%	17%	9	45µM*	-23%
O=C(COc1ccc(Br)cc1CO)Nc1ccccc1F	-3%	10%	25µM*	54	0%	/
CCc1cc(=O)oc2c3c(cc(OCC(=O)NCCCC(=O)O)c12)OC(C)(C)CC3	/	-5%	11%	-7	12%	/
Cc1sc2c(c1C)CN(CCN1CCOCC1)CN2C(=O)c1ccccc1	-10%	22%	-1%	103	79µM*	0%
Cn1nccc1CNC(=O)c1c(Cl)cnn1C	-10%	3%	21%	21	-10%	-10%
O=C(Cc1ccc(Cl)cc1)NNc1c(F)c(F)cc(F)c1F	-24%	14%	1%	-32	4%	-12%
c1ccc(COC(CN2CCCCCC2)CN2CCCCCC2)cc1	/	-6%	10µM*	-39	-17%	/
CCCC1C2CN(C(C)C)CC=C2C(C#N)=C(N)C1(C#N)C#N (stereo unspecified)	/	-2%	-6%	13	18µM*	/
C#CCCCCCCCCCCCC(O)CC(O)CO (stereo unspecified)	-9%	-13%	/	/	/	-19%
Cc1ccc(SCC(=O)OCC(=O)NCCc2ccccc2)cc1	/	3%	13%	-16	-17%	/
CCc1ccc(/C=N/NC(=O)c2cc(C3CC3)nc3ccccc23)s1	?	-14%	8.9µM*	-28	-4%	?
SMILES	VACV Venus inh	FMDV inh	HCV inh	HCMV antiviral	Sm TGR inh	Vaccinia mCherry
CC(=O)c1cccc(NC(=O)C2Cc3c(-c4cccc(C(C)=O)c4)ccnc3O2)c1 (stereo unspecified)	-3%	22µM*	/	?	/	2%
Cc1ccc(S(=O)(=O)N2CCN(c3nc(-c4cccnc4)nc4ccccc34)CC2)cc1	-5%	/	/	/	/	-9%
COc1ccc(C(c2nnnn2Cc2ccccc2)N2CCN(c3nc4ccccc4s3)CC2)cc1OC (stereo unspecified)	-26%	-2%	?	12	-8%	-14%
CCCn1c2ccc(C)cc2c2nnc(SCCN3CCCCC3)nc21	?	-16%	8.9µM*	28	-24%	?
Cc1ccc(NC(=O)N(Cc2cn(C)c3ccccc23)C2CCCCC2)cc1C	-9%	40%	/	-21	2%	-27%
COc1ccc(C(O)c2ncc(-c3ccccc3)[nH]2)c(OC)c1 (stereo unspecified)	1%	18%	/	-67*	/	44%
Cc1sc2nc(CN3CCOCC3)nc(Cl)c2c1C	-26%	0%	-3%	-17	-22%	-6%
CN(CC(=O)Nc1cccc(F)c1)C(=O)Cn1c(=O)oc2ccccc21	/	-14%	6%	-10	-1%	/
O=C(Nc1cccc(/C=C/c2nc3ccccc3c(=O)[nH]2)c1)c1ccccc1Cl	/	12%	5µM*	40	1%	/
COc1ccc2nc(C)cc(N3CCN(S(=O)(=O)c4ccccc4F)CC3)c2c1	/	?	7.1µM*	-10	-10%	/
NC(=O)c1ccccc1OCC(=O)Nc1cccnc1Cl	/	17%	14%	8	0%	/
C[C@H](CO)N1C[C@H](C)[C@@H](CN(C)C(=O)Nc2ccc(C(F)(F)F)cc2)Oc2c(NC(=O)Nc3ccccc3)cccc2C1=O	?	-12%	-14%	-17	/	i
COc1ccc(C(C(=O)NC2CCCCC2)N(C(=O)CCl)c2ccc(C)cc2)cc1 (stereo unspecified)	-26%	?	0.56µM*	-99*	4%	-2%
NC(N)=NS(=O)(=O)c1ccc(NC(=S)NC(=O)c2ccccc2)cc1	/	15%	2%	0	16µM*	/
O=C(Nc1cccc(Br)c1)c1ccc(CN2CCc3ccccc3C2)cc1	/	?	2.2µM*	-28	0%	/
O=C(c1ccco1)N1CCCN(Cc2nc(-c3cccs3)no2)CC1	/	-12%	10%	-29	-16%	/
CCO/C=C1/C(=O)N(c2ccccc2OC)C(=O)c2ccccc21	0%	?	14%	-30	?	-9%
COc1ccc2ncc(S(=O)(=O)c3ccccc3)c(N3CCC4(CC3)OCCO4)c2c1	-19%	?	-13%	-35	0%	?
O=C1ON=C(c2ccccc2)/C1=C\c1ccco1	/	-9%	17%	-3	25µM*	/
